Among the data in PubChem BioAssay AID1159577 (Broad Institute, 2015) are outcome values, retold here.

Hit rate of the full screen: of about 1,300 compounds, about 240 (18%) were called active. Another 8% or so got no clear call; they are omitted. No rule for the calls is given here. Not all results are given here. Entries that show only a call come without a potency. Potency and affinity values are given separately.

The assay can be described thus: HepG2 cell cytotoxicity, dose response, cytotoxicity control, cherry-picked samples (AID 1159577). To be noted: HepG2 cytotoxicity counterscreen, plate reader; series mostly up to 19.5 µM. Background: The purpose of a counterscreen is to sort out artefacts and off-target activity.
Turning to `CCS(=O)(=O)N1CCC2(CC1)CN(Cc1cc(F)ccc1F)[C@H](CO)c1c2c2ccc(OC)cc2n1C`, the molecule was classed as inactive. Next, `CCCNC(=O)Nc1ccc2c(c1)OC[C@@H](C)N(CC1CCCC1)C[C@@H](C)[C@H](OC)CN(C)C2=O`: “inactive”; `COc1ccc2c3c([nH]c2c1)[C@H](CO)N(Cc1ccccc1OC)CC31CCN(S(=O)(=O)c2ccccc2)CC1`: “inactive”. Next, `COc1ccc2c3c([nH]c2c1)[C@H](CO)N(C(=O)C1CCOCC1)CC31CCN(Cc2nccs2)CC1`: “inactive”; `O=C(C[C@H]1C[C@@H]2c3cc(NS(=O)(=O)c4ccc(F)cc4)ccc3O[C@@H]2[C@@H](CO)O1)N1CCc2ccccc2C1`: “inactive”; `O=C(c1ccccc1F)N1CC(=O)N2[C@H](C1)[C@@H](c1ccc(-c3cccnc3)cc1)[C@@H]2CO`: “inactive”.

Turning to `N#C[C@@H]1[C@@H](c2ccccc2C2=CCCC2)[C@H](CO)N1C(=O)C1CC1`, the molecule was called inactive.

Regarding `COc1ccc(NC(=O)N2CCCCN3[C@H](CO)[C@H](c4ccc(C#CCC(C)C)cc4)[C@@H]3C2)cc1`, the outcome was inactive. With `O=C(Nc1ccccc1)N1CCCCN2[C@H](CO)[C@H](c3ccc(C#Cc4ccccc4)cc3)[C@@H]2C1`, the molecule was called inactive. The entry for `O=C(Nc1ccccc1)N1CCCCN2[C@@H](CO)[C@H](c3ccc(C#Cc4cccnc4)cc3)[C@@H]2C1` is “inactive”; for `COc1ccc(NC(=O)N2CCCCN3[C@@H](CO)[C@H](c4ccc(C#Cc5ccccn5)cc4)[C@@H]3C2)cc1` it is “inactive”; for `O=C(Nc1cccc(F)c1)N1CCCCN2[C@@H](CO)[C@H](c3ccc(C#Cc4cccnc4)cc3)[C@@H]2C1` it is “inactive”.

In the case of `O=C(Nc1cccc(F)c1)N1CCCCN2[C@H](CO)[C@H](c3ccc(C#Cc4ccccc4)cc3)[C@@H]2C1`, the result was inactive.

Consider `COc1ccc(C#Cc2ccc3c(c2)[C@H]2[C@H](CCN2C(=O)c2ccccn2)[C@@H](CO)N3)cc1`, for which the result was inactive.

On to `COc1ccc(NC(=O)N2CCC3(CC2)CN(C(=O)C2CCC2)[C@H](CO)c2c3c3ccc(OC)cc3n2C)cc1`, for which the outcome was inactive.

Take `C[C@@H]1CN([C@H](C)CO)C(=O)c2c(c3ccccc3n2C)-c2ccccc2CO[C@H]1CN(C)S(=O)(=O)c1ccc(C(F)(F)F)cc1`: the outcome was inactive.

On to `C[C@@H]1CN([C@@H](C)CO)C(=O)c2c(c3ccccc3n2C)-c2ccccc2CO[C@H]1CN(C)C(=O)Cc1ccccc1`, for which the molecule was called inactive. As for `CCC(=O)N1CC2(C1)[C@@H](c1ccc(-c3cccc(OC)c3)cc1)[C@@H](CO)N2C(C)=O`, the molecule was called inactive. Next, `CO[C@H]1CN(C)C(=O)c2cc(NC(=O)C3CC3)ccc2OC[C@H](C)N(Cc2cc(F)ccc2F)C[C@@H]1C`: “inactive”. Consider `COc1ccc(S(=O)(=O)Nc2ccc3c(c2)CC(=O)N([C@@H](C)CO)C[C@H](C)[C@H](CN(C)S(=O)(=O)c2ccc(C)cc2)O3)cc1`, for which the call was inactive. Next, `Cc1ccc(S(=O)(=O)N(C)C[C@H]2OCc3ccccc3-c3c(n(C)c4ccccc34)C(=O)N([C@@H](C)CO)C[C@H]2C)cc1`: “inactive”; `COc1ccc(NC(=O)N2CCCCN3[C@H](CO)[C@H](c4ccc(C#Cc5ccccc5)cc4)[C@@H]3C2)cc1`: “inactive”. Next, `COc1ccc(C#Cc2ccc([C@H]3[C@H]4CN(C(=O)Nc5ccccc5)CCCCN4[C@H]3CO)cc2)cc1`: “inactive”; `COc1ccc(NC(=O)Nc2ccc3c(c2)[C@H]2C[C@H](CC(=O)N4CCc5ccccc5C4)O[C@H](CO)[C@H]2O3)cc1`: “inactive”; `COc1ccccc1-c1cccc(-c2nc(C(=O)Nc3nccs3)cc3c2[C@H](CCO)N(C(=O)CC2CC2)C3)c1`: “inactive”. Next, `CO[C@H]1CN(C)C(=O)c2cc(NS(=O)(=O)c3ccccc3C)ccc2OC[C@H](C)N(C)C[C@H]1C`: “inactive”; `CC(C)(O)C#Cc1ccc([C@H]2[C@H](CO)N3CCCCN(C(=O)c4ccc(F)cc4)C[C@@H]23)cc1`: “inactive”.

Take `COc1ccc2c3c(n(C)c2c1)[C@H](CO)N(CC1CC1)CC31CN(C(=O)c2ccc3c(c2)OCO3)C1`: the result was inactive. The entry for `CO[C@@H]1CN(C)C(=O)c2ccc(NC(=O)C3CCC3)cc2OC[C@@H](C)N(CC2CCCCC2)C[C@H]1C` is “inactive”. The entry for `CO[C@@H]1CN(C)C(=O)c2cc(NC(=O)c3ccccc3F)ccc2OC[C@H](C)N(C(=O)c2ccccc2F)C[C@@H]1C` is “inactive”. Next, `C[C@H](CO)N1C[C@H](C)[C@@H](CN(C)C(=O)Nc2cccc3ccccc23)Oc2ccc(NC(=O)Cc3cn(C)c4ccccc34)cc2C1=O`: “inactive”; `C[C@H](CO)N1C[C@H](C)[C@@H](CN(C)S(=O)(=O)c2ccc(C(F)(F)F)cc2)OCc2ccccc2-c2c(n(C)c3ccccc23)C1=O`: “inactive”.

With `N#C[C@@H]1[C@H](c2ccccc2-c2cccc(F)c2)[C@@H](CO)N1C(=O)C1CCCC1`, the molecule was classed as inactive.

Turning to `CC(C)(C)[S@@](=O)N1Cc2cc(C(=O)N[C@@H]3CCN(Cc4ccccc4)C3)nc(-c3cccc(-c4cccnc4)c3)c2[C@H]1CCO`, the call was inactive. As to `COCc1cn([C@@H]2C[C@@H]3O[C@H](CO)CC[C@@H]3O[C@@H]2CCc2ccc(-c3ccc(OC)cc3)cc2)nn1`, the outcome was inactive. The entry for `CCCNC(=O)Nc1ccc2c(c1)C(=O)N(C)C[C@@H](OC)[C@H](C)CN(C(=O)C1CCOCC1)[C@@H](C)CO2` is “inactive”. Turning to `COc1ccc(NC(=O)N(C)C[C@@H]2Oc3cc(-c4ccc(C)cc4)ccc3S(=O)(=O)N([C@H](C)CO)C[C@@H]2C)cc1`, the molecule was called inactive.

Consider `C[C@H]1CN([C@@H](C)CO)S(=O)(=O)c2ccc(C#Cc3ccccc3)cc2O[C@@H]1CN(C)S(=O)(=O)c1cn(C)cn1`, for which the molecule was classed as inactive. The entry for `COc1ccc(NC(=O)N2CCCCN3[C@H](CO)[C@H](c4ccc(C#Cc5ccccn5)cc4)[C@@H]3C2)cc1` is “inactive”; for `O=C(Nc1ccccc1)N1CCCCN2[C@H](CO)[C@H](c3ccc(C#Cc4cccnc4)cc3)[C@@H]2C1` it is “inactive”. `COc1cccc(CN2CCCCN3[C@H](CO)[C@@H](c4ccc(C#Cc5cccnc5)cc4)[C@@H]3C2)c1`: the outcome was inactive.

Consider `C[C@@H]1CN([C@H](C)CO)C(=O)c2c(c3ccccc3n2C)-c2ccccc2CO[C@@H]1CN(C)C(=O)[C@H](C)c1ccccc1`, for which the molecule was classed as inactive. The entry for `C[C@@H]1CN([C@H](C)CO)C(=O)c2ccccc2-c2ccccc2CO[C@H]1CN(C)C(=O)Nc1cccc(Cl)c1Cl` is “inactive”.
